# Results from PubChem BioAssay.
# Active and inactive are the calls of the source.
# Columns and labels:
# [1] = system: Plasmodium falciparum Sir2 (PF13_0152, Sir2A); assay: Plasmodium falciparum Sir2A binding compounds – biochemical, small-molecule microarray, 635 nm fluorescence, primary screen (AID 1098); settings: fluorescence 635 nm, higher = more signal;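 further: score merges spot fluorescence intensity with its signal-to-noise ratio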
# [2] = probe aDKK1 binding to arrayed compounds – biochemical, biotinylated probe, 635/667 nm fluorescence, primary screen (AID 1099); settings: small-molecule microarray, higher = more signal;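 further: score merges 667nm spot fluorescence with signal to noise across triplicate slides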
# [3] = probe aCHRDL2 binding to arrayed compounds – biochemical, biotinylated probe, 635/667 nm fluorescence, primary screen (AID 1100); settings: small-molecule microarray, higher = more signal
# [4] = change in splice reporter luminescence, either direction, cell-based, HEK293, spliceosome inhibition project, primary screen (AID 1101); settings: HEK293 splicing luciferase reporter, 24 h, higher = more signal, called active from +8 up or from −8 down;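 further: HEK293 cells carrying a splicing-competent luciferase reporter gene; test concentration not given here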
# [5] = biological target: Fibroblast growth factor 10 (Homo sapiens) (UniProt O15520); assay: compounds binding fibroblast growth factor 10 – biochemical, small-molecule microarray, 635 nm fluorescence, primary screen (AID 1102); settings: FGF10 binding, fluorescence 635 nm, higher = more signal
# Fibroblast growth factor 10 (Homo sapiens), sequence (O15520 whole entry, looked up): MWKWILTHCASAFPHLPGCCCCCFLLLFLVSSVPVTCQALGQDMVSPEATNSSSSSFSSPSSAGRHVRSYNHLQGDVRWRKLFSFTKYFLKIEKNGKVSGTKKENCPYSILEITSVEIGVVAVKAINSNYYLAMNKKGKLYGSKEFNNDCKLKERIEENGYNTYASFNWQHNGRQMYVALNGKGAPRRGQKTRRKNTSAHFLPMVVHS
# [6] = system: glycogen synthase kinase-3 (GSK3A per assay name; protocol says GSK3B); assay: compounds binding glycogen synthase kinase-3 – biochemical, small-molecule microarray, 635 nm fluorescence, GSK3A, primary screen (AID 1103); settings: fluorescence 635 nm, higher = more signal; further: the record names both GSK3A and GSK3B
# [7] = biological target: Epidermal growth factor receptor (Homo sapiens) (UniProt P00533); assay: compounds binding epidermal growth factor receptor – biochemical, small-molecule microarray, 635 nm fluorescence, primary screen (AID 1104); settings: EGFR binding, higher = more signal;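 further: score merges 667 nm emission intensity with spot signal to noise over triplicate slides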
# Epidermal growth factor receptor (Homo sapiens), sequence (P00533 whole entry, looked up): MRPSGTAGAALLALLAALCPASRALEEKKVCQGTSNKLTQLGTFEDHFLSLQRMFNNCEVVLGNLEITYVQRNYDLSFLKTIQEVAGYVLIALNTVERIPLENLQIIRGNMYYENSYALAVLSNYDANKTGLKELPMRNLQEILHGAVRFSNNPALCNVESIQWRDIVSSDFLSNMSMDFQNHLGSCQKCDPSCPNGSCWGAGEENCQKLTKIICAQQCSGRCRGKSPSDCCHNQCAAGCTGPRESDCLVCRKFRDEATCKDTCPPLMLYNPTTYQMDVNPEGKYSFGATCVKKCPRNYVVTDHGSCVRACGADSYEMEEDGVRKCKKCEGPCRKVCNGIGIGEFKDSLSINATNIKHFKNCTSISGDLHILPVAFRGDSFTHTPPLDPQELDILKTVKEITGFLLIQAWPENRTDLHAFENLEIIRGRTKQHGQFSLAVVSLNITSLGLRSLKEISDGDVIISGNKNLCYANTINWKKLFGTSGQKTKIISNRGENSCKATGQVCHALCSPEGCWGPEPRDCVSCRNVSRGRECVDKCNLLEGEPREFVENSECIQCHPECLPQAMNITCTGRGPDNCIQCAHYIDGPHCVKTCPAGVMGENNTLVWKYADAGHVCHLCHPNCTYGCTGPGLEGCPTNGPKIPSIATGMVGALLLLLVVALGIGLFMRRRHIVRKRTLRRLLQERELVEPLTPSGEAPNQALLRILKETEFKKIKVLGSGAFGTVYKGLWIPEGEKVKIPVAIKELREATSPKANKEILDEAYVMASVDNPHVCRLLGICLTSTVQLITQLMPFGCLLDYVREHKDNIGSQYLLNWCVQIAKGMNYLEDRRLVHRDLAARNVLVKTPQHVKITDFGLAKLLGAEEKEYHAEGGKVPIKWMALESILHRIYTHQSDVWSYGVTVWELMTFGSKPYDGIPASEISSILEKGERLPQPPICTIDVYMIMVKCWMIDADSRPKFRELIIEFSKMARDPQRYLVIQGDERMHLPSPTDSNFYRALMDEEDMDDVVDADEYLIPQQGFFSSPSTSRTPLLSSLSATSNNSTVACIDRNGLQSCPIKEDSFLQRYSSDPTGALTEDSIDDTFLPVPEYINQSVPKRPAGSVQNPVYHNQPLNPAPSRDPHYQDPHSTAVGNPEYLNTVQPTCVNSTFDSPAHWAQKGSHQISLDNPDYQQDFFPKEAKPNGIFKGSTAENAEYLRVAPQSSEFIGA
# [8] = biological target: Follistatin-related protein 3 (Homo sapiens) (UniProt O95633); assay: compounds binding follistatin-related protein 3 – biochemical, small-molecule microarray, 635 nm fluorescence, primary screen (AID 1105); settings: FSTL3 binding, higher = more signal;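 further: score merges emission near 667 nm and signal to noise per printed spot across three slides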
# Follistatin-related protein 3 (Homo sapiens), sequence (O95633 whole entry, looked up): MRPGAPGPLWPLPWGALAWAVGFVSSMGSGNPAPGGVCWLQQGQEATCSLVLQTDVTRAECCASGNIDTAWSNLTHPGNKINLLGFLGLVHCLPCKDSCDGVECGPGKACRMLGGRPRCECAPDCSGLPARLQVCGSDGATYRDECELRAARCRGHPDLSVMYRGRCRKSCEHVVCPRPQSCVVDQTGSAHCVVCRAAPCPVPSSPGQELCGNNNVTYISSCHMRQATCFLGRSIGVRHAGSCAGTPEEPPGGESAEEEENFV
# [9] = biological target: Dickkopf-related protein 1 (Homo sapiens) (UniProt O94907); assay: small molecules binding DKK1 protein – biochemical, small-molecule microarray, 635 nm fluorescence scan, primary screen (AID 1106); settings: higher = more signal;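 further: score merges emission near 667 nm with signal to noise over three replicate slides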
# Dickkopf-related protein 1 (Homo sapiens), sequence (O94907 whole entry, looked up): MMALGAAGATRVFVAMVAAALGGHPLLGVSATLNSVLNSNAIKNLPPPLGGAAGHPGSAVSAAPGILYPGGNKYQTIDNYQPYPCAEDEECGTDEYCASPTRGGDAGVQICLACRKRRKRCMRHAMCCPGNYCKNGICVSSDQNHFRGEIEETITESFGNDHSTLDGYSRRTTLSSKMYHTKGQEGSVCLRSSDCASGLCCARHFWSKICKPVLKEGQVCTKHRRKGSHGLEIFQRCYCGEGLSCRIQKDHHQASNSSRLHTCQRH
# [10] = system: Inhibin beta A chain (activin A); assay: small molecules binding activin A – biochemical, small-molecule microarray, 635 nm fluorescence scan, primary screen (AID 1107); settings: INHBA, higher = more signal;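 further: mouse activin A protein probed at 4.33 µg/mL on printed slides; score merges bound-protein fluorescence near 667 nm with spot signal-to-noise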
# [11] = system: Human papillomavirus type 1a protein E7 (residues 44-93); assay: small molecules binding HPV E7 44-93 – biochemical, small-molecule microarray, residues 44-93, 635 nm fluorescence, primary screen (AID 1108); settings: fluorescence 635 nm, higher = more signal;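 further: E7 fragment applied at 1 µg/mL in TBST for 1 h at 4 C; score combines spot fluorescence with its signal to noise ratio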
# [12] = hepatitis C replication reporter changes, two-sided – Huh7 cells, luciferase reporter, HCV replication inhibitor project, primary screen (AID 1109); settings: Huh7 HCV replicon luciferase reporter, 48 h; higher = more signal;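 further: huh7 hepatoma cells harbouring a luciferase neomycin HCV replicon reporter; luciferase luminescence as measure of HCV replicon replication; test concentration not given here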
# [13] = biological target: Left-right determination factor 2 (Homo sapiens) (UniProt O00292); assay: small molecules binding LEFTY2 protein – biochemical, small-molecule microarray, 635 nm fluorescence scan, primary screen (AID 1110); settings: higher = more signal
# Left-right determination factor 2 (Homo sapiens), sequence (O00292 whole entry, looked up): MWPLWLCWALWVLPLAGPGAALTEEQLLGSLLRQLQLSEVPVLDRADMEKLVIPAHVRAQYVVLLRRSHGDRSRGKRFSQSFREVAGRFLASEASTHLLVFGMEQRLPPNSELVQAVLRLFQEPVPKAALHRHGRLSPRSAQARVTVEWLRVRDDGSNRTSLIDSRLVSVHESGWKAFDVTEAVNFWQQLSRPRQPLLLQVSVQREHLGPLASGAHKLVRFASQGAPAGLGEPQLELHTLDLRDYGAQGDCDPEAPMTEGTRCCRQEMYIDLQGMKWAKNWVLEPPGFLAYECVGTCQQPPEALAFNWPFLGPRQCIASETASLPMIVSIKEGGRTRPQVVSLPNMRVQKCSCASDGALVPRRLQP
# [14] = biological target: Calmodulin-1 (Homo sapiens) (UniProt P0DP23); assay: small molecules binding calmodulin-1 with EGTA – biochemical, small-molecule microarray, Cy5-labelled CALM1, profiling panel (AID 1111); settings: Cy5-CALM1 binding fluorescence, higher = more signal;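 further: labelled calmodulin applied in Tris saline Tween buffer holding calcium plus EGTA and DTT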
# [15] = biological target: Calmodulin-1 (Homo sapiens) (UniProt P0DP23); assay: small molecules binding Ca-loaded calmodulin-1 – biochemical, small-molecule microarray, Cy5-labelled CALM1, plus calcium, artefact control for SMM control-protein annotation, profiling panel (AID 1112); settings: Cy5-CALM1 binding fluorescence, higher = more signal;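 further: score merges spot fluorescence with signal to noise from triplicate slides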
# [16] = probe aWnt5a binding to arrayed compounds – biochemical, biotinylated probe, 635/667 nm fluorescence, primary screen (AID 1113); settings: small-molecule microarray, higher = more signal;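 further: score merges 667 nm fluorescence intensity with signal-to-noise per printed feature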
# [17] = probe aShh binding to arrayed compounds – biochemical, biotinylated probe, 635/667 nm fluorescence, primary screen (AID 1114); settings: small-molecule microarray, higher = more signal;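 further: probe is biotin-labelled aShh protein from a stem cell growth factor screen; measures binding of labelled protein to compounds printed on the slide; score merges feature fluorescence at 667 nm with signal-to-noise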
# [18] = probe aNog binding to arrayed compounds – biochemical, biotinylated probe, 635/667 nm fluorescence, primary screen (AID 1115); settings: small-molecule microarray, higher = more signal;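 further: probe is biotinylated aNog protein used at 0.15 µg/mL for 1 h at 4 C; z-score combines 667 nm fluorescence of each spot with its signal to noise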
# [19] = biological target: Torsin-1A-interacting protein 1 (Homo sapiens) (UniProt Q5JTV8); assay: compound microarray binding of lysate hLAP1 – cell lysate, small-molecule microarray, COS7 lysate, 635/667 nm fluorescence, primary screen (AID 1116); settings: 635 nm fluorescence, higher = more signal
# Torsin-1A-interacting protein 1 (Homo sapiens), sequence (Q5JTV8 whole entry, looked up): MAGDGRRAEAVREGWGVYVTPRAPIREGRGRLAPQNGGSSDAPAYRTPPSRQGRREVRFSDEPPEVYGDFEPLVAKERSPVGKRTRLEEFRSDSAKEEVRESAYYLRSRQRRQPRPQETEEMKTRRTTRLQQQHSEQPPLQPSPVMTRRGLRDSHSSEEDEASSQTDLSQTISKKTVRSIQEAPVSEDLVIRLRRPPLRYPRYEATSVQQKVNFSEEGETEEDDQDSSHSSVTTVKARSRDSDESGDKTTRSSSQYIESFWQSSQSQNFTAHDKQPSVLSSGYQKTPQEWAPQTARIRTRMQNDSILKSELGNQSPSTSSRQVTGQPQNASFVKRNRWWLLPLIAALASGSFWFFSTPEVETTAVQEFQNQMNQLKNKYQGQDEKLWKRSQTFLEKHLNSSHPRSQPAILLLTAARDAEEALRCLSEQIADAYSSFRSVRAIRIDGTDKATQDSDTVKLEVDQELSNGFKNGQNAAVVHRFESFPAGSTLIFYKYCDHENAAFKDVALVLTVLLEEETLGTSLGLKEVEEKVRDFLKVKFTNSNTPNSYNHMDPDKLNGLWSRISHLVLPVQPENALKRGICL
# [20] = biological target: Alpha-bungarotoxin (Bungarus multicinctus) (UniProt P60615); assay: compounds binding labelled alpha-BTX control protein – biochemical, small-molecule microarray, Alexa647 label, 635/667 nm fluorescence, artefact control for SMM control protein annotation, profiling panel (AID 1117); settings: alpha-BTX-A647 binding fluorescence, higher = more signal
# Alpha-bungarotoxin (Bungarus multicinctus), sequence (P60615 whole entry, looked up): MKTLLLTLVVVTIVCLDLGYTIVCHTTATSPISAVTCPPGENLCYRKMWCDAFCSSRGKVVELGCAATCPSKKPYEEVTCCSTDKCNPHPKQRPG
structure (smiles),measurement,setting,value
CCOC(=O)C1=CCC(c2cc3ccccc3[nH]2)NC1 (stereo not given),composite z-score,[1],1.47
same,composite z-score,[2],1.1
same,composite z-score,[3],1.31
same,z-score,[4],-1.02 (inactive)
same,composite z-score,[5],0.0855
same,composite z-score,[6],0.233
same,composite z-score,[7],0.242
same,composite z-score,[8],0.0799
same,composite z-score,[9],-0.494
same,composite z-score,[10],1.65
same,composite z-score,[11],-0.192
same,z-score,[12],-0.312
same,composite z-score,[13],0.208
same,composite z-score,[14],-0.219
same,composite z-score,[15],0.19
same,composite z-score,[16],0.0438
same,composite z-score,[17],0.204
same,composite z-score,[18],0.562
same,composite z-score,[19],0.97
same,composite z-score,[20],0.864
CC(C)OC(=O)C=C1C[C@@H](c2ccc(C#N)cc2)O[C@@H](c2ccc(C#N)cc2)O1,composite z-score,[1],1.07
same,composite z-score,[2],0.738
same,composite z-score,[3],0.407
same,z-score,[4],-0.159 (inactive)
same,composite z-score,[5],1.44
same,composite z-score,[6],1.29
same,composite z-score,[7],0.87
same,composite z-score,[8],1.4
same,composite z-score,[9],0.189
same,composite z-score,[10],-0.106
same,composite z-score,[11],1.45
same,z-score,[12],-2.19
same,composite z-score,[13],0.701
same,composite z-score,[14],0.857
same,composite z-score,[15],0.621
same,composite z-score,[16],0.178
same,composite z-score,[17],0.0875
same,composite z-score,[18],0.229
same,composite z-score,[19],1.22
same,composite z-score,[20],1.09
CC[C@@H](c1ccccc1)n1c(=O)n2n(c1=O)[C@H]1[C@H](O)[C@@H]3O[C@@H]3C(=NOCC=C(C)CCC=C(C)C)[C@H]1CC2,composite z-score,[1],0.785
same,composite z-score,[2],-0.156
same,composite z-score,[3],-0.359
same,z-score,[4],1.95 (inactive)
same,composite z-score,[5],0.524
same,composite z-score,[6],0.412
same,composite z-score,[7],0.446
same,composite z-score,[8],1.27
same,composite z-score,[9],0.916
same,composite z-score,[10],0.619
same,composite z-score,[11],1.21
same,z-score,[12],-3.62
same,composite z-score,[13],0.827
same,composite z-score,[14],-0.0812
same,composite z-score,[15],-0.834
same,composite z-score,[16],-0.001
same,composite z-score,[17],-0.0866
same,composite z-score,[18],-0.136
same,composite z-score,[19],0.215
same,composite z-score,[20],0.0806
COC(=O)C1=C(C)N(Cc2ccccc2)[C@]23O[C@](C(=O)OC)(C(=O)N2[C@@H]1c1ccccc1)[C@H]1CCOC(=O)[C@H]13,composite z-score,[1],0.539
same,composite z-score,[2],0.057
same,composite z-score,[3],-0.733
same,z-score,[4],-0.236 (inactive)
same,composite z-score,[5],1.1
same,composite z-score,[6],0.466
same,composite z-score,[7],0.482
same,composite z-score,[8],0.63
same,composite z-score,[9],0.971
same,composite z-score,[10],0.521
same,composite z-score,[11],0.0415
same,z-score,[12],0.233
same,composite z-score,[13],0.548
same,composite z-score,[14],-0.348
same,composite z-score,[15],-0.832
same,composite z-score,[16],-0.0482
same,composite z-score,[17],-0.0769
same,composite z-score,[18],0.171
same,composite z-score,[19],0.333
same,composite z-score,[20],0.0003
CCOC(=O)NN=C1C[C@@H](O)[C@@H](O)[C@@H]2[C@@H]3C(=O)N(C[C@@H]4CCCO4)C(=O)[C@@H]3CC[C@@H]12,composite z-score,[1],0.419
same,composite z-score,[2],-0.147
same,composite z-score,[3],-0.133
same,z-score,[4],0.104 (inactive)
same,composite z-score,[5],0.137
same,composite z-score,[6],0.197
same,composite z-score,[7],0.364
same,composite z-score,[8],0.342
same,composite z-score,[9],-0.0134
same,composite z-score,[10],-0.0039
same,composite z-score,[11],0.396
same,z-score,[12],0.353
same,composite z-score,[13],0.238
same,composite z-score,[14],-0.375
same,composite z-score,[15],-0.32
same,composite z-score,[16],-0.0721
same,composite z-score,[17],-0.273
same,composite z-score,[18],-0.0428
same,composite z-score,[19],0.584
same,composite z-score,[20],-0.189
CC(C)[Si]1(C(C)C)O[C@@H](c2ccccc2)c2cc(C3CC3)nc(-c3ccccc3)c21,composite z-score,[1],-0.792
same,composite z-score,[2],-0.276
same,composite z-score,[3],-0.0652
same,z-score,[4],-0.613 (inactive)
same,composite z-score,[5],-0.0733
same,composite z-score,[6],-0.248
same,composite z-score,[7],-0.337
same,composite z-score,[8],-0.349
same,composite z-score,[9],-0.568
same,composite z-score,[10],-1.07
same,composite z-score,[11],0.503
same,z-score,[12],-0.587
same,composite z-score,[13],-0.953
same,composite z-score,[14],-0.0471
same,composite z-score,[15],-0.239
same,composite z-score,[16],-0.126
same,composite z-score,[17],-0.221
same,composite z-score,[18],-0.368
same,composite z-score,[19],-0.509
same,composite z-score,[20],0.181
CC(C)=NOCc1ccc(-c2cc(-c3ccccc3)no2)cc1,composite z-score,[1],0.0628
same,composite z-score,[2],-0.285
same,composite z-score,[3],-0.515
same,z-score,[4],0.468 (inactive)
same,composite z-score,[5],0.356
same,composite z-score,[6],0.283
same,composite z-score,[7],0.279
same,composite z-score,[8],-0.026
same,composite z-score,[9],0.32
same,composite z-score,[10],0.216
same,composite z-score,[11],-0.0501
same,z-score,[12],-0.115
same,composite z-score,[13],0.384
same,composite z-score,[14],-0.555
same,composite z-score,[15],-0.498
same,composite z-score,[16],-0.0701
same,composite z-score,[17],-0.214
same,composite z-score,[18],-0.139
same,composite z-score,[19],0.0444
same,composite z-score,[20],-0.0299
COCCOC(=O)N1C(=O)[C@@]2(c3cc(C#Cc4ccc(OC)cc4)ccc31)[C@H](C(=O)N1CCN(c3ncccn3)CC1)[C@H]1C(=O)O[C@H](c3ccccc3)[C@H](c3ccccc3)N1[C@@H]2c1ccc(OCCO)cc1,composite z-score,[1],0.593
same,composite z-score,[2],0.61
same,composite z-score,[3],0.628
same,z-score,[4],0.688 (inactive)
same,composite z-score,[5],0.968
same,composite z-score,[6],0.043
same,composite z-score,[7],0.624
same,composite z-score,[8],1.11
same,composite z-score,[9],1.19
same,composite z-score,[10],1.03
same,composite z-score,[11],1.4
same,z-score,[12],-1.56
same,composite z-score,[13],0.64
same,composite z-score,[14],0.766
same,composite z-score,[15],0.397
same,composite z-score,[16],0.101
same,composite z-score,[17],-0.229
same,composite z-score,[18],1.26
same,composite z-score,[19],-0.109
same,composite z-score,[20],0.598
O=C(NN=C1C[C@@H](O)[C@@H](O)[C@@H]2[C@@H]3C(=O)N(c4ccc(F)cc4F)C(=O)[C@@H]3CC[C@@H]12)OCc1ccccc1,composite z-score,[1],0.328
same,composite z-score,[2],-0.269
same,composite z-score,[3],-0.232
same,z-score,[4],0.464 (inactive)
same,composite z-score,[5],-0.0739
same,composite z-score,[6],-0.0799
same,composite z-score,[7],0.452
same,composite z-score,[8],0.297
same,composite z-score,[9],0.092
same,composite z-score,[10],-0.103
same,composite z-score,[11],0.782
same,z-score,[12],-0.769
same,composite z-score,[13],0.312
same,composite z-score,[14],-0.0007
same,composite z-score,[15],-0.226
same,composite z-score,[16],0.0354
same,composite z-score,[17],-0.0553
same,composite z-score,[18],-0.562
same,composite z-score,[19],0.547
same,composite z-score,[20],0.736
COCCCNC(=O)[C@@]1(C)c2ccccc2C(=O)N(Cc2ccc(OC(F)(F)F)cc2)[C@H]1c1ccc(CO)cc1,composite z-score,[1],0.655
same,composite z-score,[2],0.506
same,composite z-score,[3],0.973
same,z-score,[4],-0.346 (inactive)
same,composite z-score,[5],-0.527
same,composite z-score,[6],-1.3
same,composite z-score,[7],-1.11
same,composite z-score,[8],-0.851
same,composite z-score,[9],-0.401
same,composite z-score,[10],0.153
same,composite z-score,[11],-1.56
same,z-score,[12],-0.302
same,composite z-score,[13],-0.738
same,composite z-score,[14],-0.579
same,composite z-score,[15],0.751
same,composite z-score,[16],-0.109
same,composite z-score,[17],-0.2
same,composite z-score,[18],-0.546
same,composite z-score,[19],-0.668
same,composite z-score,[20],-1.16
